From PubChem BioAssay (NCI) come the findings set out here.

Molecules are shown by their SMILES. This is part of a sample that, as a whole, favours compounds with a hit. Of some 83,000 tested, about 20% had one in any assay.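 Assay: single dose, 48 h. Readout: percent growth (0 = no net growth; negative = cell death). Active: <10.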 A number with no mark means an inactive call. Activity calls are given as the source filed them.

Some test systems named below: NCI-H23 lung; NCI-H226 lung; NCI-H322M lung; HOP-62 NSCLC; NCI-H460 lung; NCI-H522 lung; A549/ATCC NSCLC; 786-0 renal; COLO 205 colon; DU-145 prostate; K-562 leukemia; MALME-3M melanoma; MDA-MB-231 breast; RXF 393 renal; SF-268 CNS; SF-295 CNS; SF-539 CNS; UACC-257 melanoma; M14 melanoma; HOP-92 NSCLC.
What all share (test): NCI-60 one-dose screen, 48 h (100 = growth as untreated, 0 = no growth, -100 = all killed)
Details in all cases: 10 µM unless noted

As for `Nc1ncnc2c1c(-c1ccc(Oc3ccccc3)cc1)nn2C[C@@H]1SSC[C@@H]1O`, the growth is 28.8% in the assay with NCI-H23 lung; 46.7% in the assay on NCI-H226 lung; 61.8% in the assay with NCI-H322M lung; 48.8% in the assay with HOP-62 NSCLC; -30.5% (active) with NCI-H460 lung; -22.1% (active) in the assay with NCI-H522 lung. The growth is 22.1% in the assay on A549/ATCC NSCLC; 57.5% in the assay with 786-0 renal; 33.8% with COLO 205 colon; 34% in the assay on DU-145 prostate; 2.87% (active) with K-562 leukemia; -7.41% (active) in the assay on MALME-3M melanoma. In addition, the growth with MDA-MB-231 breast was 52%; with RXF 393 renal, 37.7%; in the assay with SF-268 CNS it was 29.7%; in the assay on SF-295 CNS, 38.3%; in the assay on SF-539 CNS, 40.9%; in the assay on UACC-257 melanoma it was 14.6%. Also, the growth in the assay with M14 melanoma is -85.1% (active).
Regarding `Brc1cccc(-c2cc(-c3ccc4nccnc4c3)[nH]n2)c1`, the growth is 46.5% [25 µM] in the assay on NCI-H23 lung; 22.4% [25 µM] in the assay with NCI-H226 lung; 50.5% [25 µM] with NCI-H322M lung; 30.1% [25 µM] in the assay on HOP-62 NSCLC; 4.81% [25 µM] (active) in the assay on NCI-H460 lung; -5.69% [25 µM] (active) in the assay with NCI-H522 lung. Besides, the growth is 31.2% [25 µM] in the assay with A549/ATCC NSCLC; 35.1% [25 µM] in the assay on 786-0 renal; -24.7% [25 µM] (active) in the assay with COLO 205 colon; 17.7% [25 µM] with DU-145 prostate; 11.9% [25 µM] in the assay with K-562 leukemia; 59.2% [25 µM] in the assay with MALME-3M melanoma. For the same compound, the growth in the assay with MDA-MB-231 breast was 28.3% [25 µM]; with RXF 393 renal it was -12.8% [25 µM] (active); in the assay with SF-268 CNS it was 41.1% [25 µM]; with SF-295 CNS, 7.1% [25 µM] (active); in the assay with SF-539 CNS, -35.2% [25 µM] (active); in the assay on UACC-257 melanoma it was 91.2% [25 µM]. In addition, the growth in the assay with M14 melanoma was 23.5% [25 µM].
Consider `O=c1cc/c(=N\Nc2ccccc2)c(=O)/c1=N/Nc1ccccc1`, for which the growth with NCI-H23 lung was 93.9%; with NCI-H226 lung it was 108%; in the assay on NCI-H322M lung, 93.7%; in the assay with HOP-62 NSCLC, 84.8%; with NCI-H460 lung, 95.7%; with NCI-H522 lung, 110%. In addition, the growth with A549/ATCC NSCLC is 123%; in the assay with 786-0 renal, 112%; with COLO 205 colon it was 137%; with DU-145 prostate it was 106%; in the assay with K-562 leukemia, 105%; in the assay with MALME-3M melanoma it was 119%. The growth in the assay on MDA-MB-231 breast was 100%; in the assay on RXF 393 renal, 121%; in the assay on SF-268 CNS it was 90.5%; with SF-295 CNS it was 122%; in the assay on SF-539 CNS it was 94.6%; in the assay with UACC-257 melanoma, 137%. The growth in the assay with M14 melanoma is 82.2%.
`N#Cc1c(-c2ccccc2)nc(SCC(=O)N2CCN(c3ccccc3)CC2)[nH]c1=O`: the growth is 96.4% in the assay on NCI-H23 lung; 108% with NCI-H226 lung; 95.8% in the assay with NCI-H322M lung; 87.7% in the assay on HOP-62 NSCLC; 110% with NCI-H460 lung; 85.2% in the assay with NCI-H522 lung. Besides, the growth is 96.6% with A549/ATCC NSCLC; 97.9% in the assay on 786-0 renal; 103% in the assay with COLO 205 colon; 120% in the assay on DU-145 prostate; 112% in the assay with K-562 leukemia; 94.9% in the assay on MALME-3M melanoma. Moreover, the growth with MDA-MB-231 breast was 115%; with RXF 393 renal it was 104%; with SF-268 CNS it was 111%; in the assay on SF-295 CNS, 102%; with SF-539 CNS it was 99.2%; in the assay with UACC-257 melanoma it was 89.2%. For the same compound, in the assay with M14 melanoma, the growth was 96.7%.
In the case of `CC(C)(C)n1cc(-c2ccnc(NCCCNS(=O)(=O)c3ccccc3)c2)c(-c2cccc(O)c2)n1`, the growth in the assay with NCI-H23 lung was 72.8%; in the assay on NCI-H226 lung, 53.4%; in the assay on NCI-H322M lung, 59.1%; with HOP-62 NSCLC, 66.1%; with NCI-H460 lung, 19.1%; with NCI-H522 lung, 45%. For the same compound, the growth was 38% with A549/ATCC NSCLC; 25.8% in the assay on 786-0 renal; 14.7% in the assay with COLO 205 colon; 55.1% in the assay with DU-145 prostate; 4.86% (active) in the assay on K-562 leukemia; 44% with MALME-3M melanoma. For the same compound, the growth in the assay with MDA-MB-231 breast was 38.6%; in the assay on RXF 393 renal, 52.8%; with SF-268 CNS it was 50.8%; in the assay on SF-295 CNS, 35.1%; in the assay with SF-539 CNS, 38.3%; with UACC-257 melanoma it was 47.2%. Further, the growth in the assay on M14 melanoma is 34.1%.
Consider `Cc1nc2ncccc2nc1Nc1ccc(S(=O)(=O)Nc2cncs2)cc1`, for which the growth in the assay with NCI-H23 lung is 85%; in the assay with NCI-H226 lung, 92.5%; in the assay on NCI-H322M lung, 101%; with HOP-62 NSCLC, 94%; in the assay on NCI-H460 lung, 97.1%; in the assay with HOP-92 NSCLC it was 65.4%. The growth in the assay on A549/ATCC NSCLC was 103%; in the assay with 786-0 renal it was 96.3%; in the assay on COLO 205 colon, 98.9%; in the assay on DU-145 prostate, 107%; with K-562 leukemia it was 109%; in the assay on MALME-3M melanoma, 103%. Besides, the growth in the assay on MDA-MB-231 breast was 84%; in the assay with RXF 393 renal, 112%; with SF-268 CNS, 98.2%; in the assay on SF-295 CNS it was 107%; in the assay on SF-539 CNS, 106%; in the assay on UACC-257 melanoma, 101%. The growth in the assay with M14 melanoma was 99.6%.
